Bioassay records deposited in PubChem by ICCB-Longwood Screening Facility, Harvard Medical School.
The full list was thinned out, with hits kept by preference.
VACV E9 pol inh = vaccinia E9 polymerase processive synthesis inhibitors, primary screen, biochemical, absorbance. Vaccinia virus DNA polymerase (E9) processive complex. in vitro processive DNA synthesis, absorbance read-out; active compounds read low. normalized absorbance, % (no concentration beside the values). 0.94% of 46,000 active. AID 493162, 2011; in the data active = normalized absorbance mostly below about 85%, no sharp cut-off; inactive = mostly above about 86%
* = called active by the depositor; ! = a repeat was not active.

SMILES | VACV E9 pol inh
Cc1cc(SCC(=O)Nc2ccccc2)c2ccccc2n1 | 102.4
O=C(O)C1(C2CCC3OCOC3C2)SCCCS1 (configuration not stated) | 100.4
O=C(NCC1CCCO1)c1ccc2c(c1)N(Cc1ccc(F)cc1)C(=O)/C(=C/c1ccccc1)S2 (configuration not stated) | 88.1
CC1CCCC(C)N1C(=O)Cn1cc(/C=C2/C(=O)N(C)c3ccccc32)c2ccccc21 (configuration not stated) | 121.7
Cc1nc2ccc(NC(=O)/C=C/c3ccccc3)cc2s1 | 102.4
O=C(CC1Sc2ccc(C(F)(F)F)cc2NC1=O)Nc1ccc(O)cc1 (configuration not stated) | 101.3
COC(=O)c1ccc(NN)cc1 | 81.0*
Cc1cc(Nc2ccccc2)n(C(C)(C)C)n1 | 94.7
O=C1c2ccccc2C(=O)N1CCCC(=O)N(Cc1nc(-c2ccccc2)no1)C1CCCCC1 | 78.6
CCOc1ccc2nc(NC(=O)C(C)C)sc2c1 | 115.0
Cn1c(-c2ccc3nc(-c4ccc(N)cc4)[nH]c3c2)nc2cc(N)ccc21 | 88.6
Cc1ccc(C(=O)NCc2ccc3[nH]c4c(c3c2)CCCC4)cc1C | 103.3
Brc1ccccc1[C@@H]1Nc2ccccc2[C@@H]2C=CC[C@@H]21 | 100.1
O=C(Nc1ccccc1)Nc1ccc(Br)cc1 | 100.4
CC1(C)Cc2snc(C(N)=O)c2C1 | 108.4
O=c1cc(-c2ccccc2)oc2ccc(Cl)cc12 | 102.5
COc1ccc(Cl)cc1NC(=O)CN(C(=O)c1ccccc1)C1CCCCC1 | 105.7
Cc1ccc(Cl)cc1N1CCN(C(=O)c2onc(C)c2Cl)CC1 | 83.4
Cn1c(Cn2c(=O)sc3ccccc32)nnc1SC1CCCC1 | 98.7
COc1ccc2c(c1)oc(=O)c1ccccc12 | 91.6
O=C1N[C@H](C(=O)O)C1Cc1ccccc1 (some centres not stated) | 98.6
CCOc1ccc(N2CC(c3nc4ccccc4n3Cc3ccc(F)cc3)CC2=O)cc1 (configuration not stated) | 92.4
O=c1cc(-c2ccccc2)oc2cc(Cl)ccc12 | 98.4
CCOC(=O)C1CCN(C(=O)/C=C/c2ccc(F)cc2)CC1 | 105.5
N#Cc1ccsc1NC(=O)CSC1CCCCC1 | 91.5
SMILES | VACV E9 pol inh
O=C1c2cccc(O)c2C(=O)c2c(O)cccc21 | 100.0
CCOc1cc(/C=C2/SC(=S)NC2=O)cc(Br)c1O | 68.9*
O=C(COC(=O)C1CCCC1)c1ccccc1Br | 87.0
COc1ccc2oc(=O)cc(CN(C)Cc3ccco3)c2c1 | 103.2
Cc1cc(=O)[nH]c(/N=C(\N)Nc2ccccc2)n1 | 100.3
CCC(C)NC(=O)/C=C/c1cc2c(cc1Br)OCO2 (configuration not stated) | 107.8
CCOC(=O)C1CCCC1=O (configuration not stated) | 99.4
CC[C@@]1(O)C[C@H](OC2CC(N(C)C)C(OC3CC(O)C(OC4CCC(=O)C(C)O4)C(C)O3)C(C)O2)c2c(cc3c(c2O)C(=O)c2c(O)cccc2C3=O)[C@H]1C(=O)OC (some centres not stated) | 37.6*
Cc1ccc2c(c1)c(-c1ccccc1)c(-c1ccccc1)n2CC(O)CN1C(=O)CNC1=O (configuration not stated) | 93.0
COc1ccc(/C=C2/Sc3ccc(C(=O)N(C)C4CCCCC4)cc3NC2=O)cc1 | 99.1
O=C(O)c1ccccc1Nc1cccc(C(F)(F)F)c1 | 84.9*!
CC(C)C1Nc2ccc(C(=O)O)cc2C2C=CCC21 (configuration not stated) | 77.9*
O=C(/C=C/c1ccc2c(c1)OCO2)NC(=S)NC1CCCC1 | 100.0
CN(C(=O)COC(=O)c1ccc(C#N)cc1)C1CCCCC1 | 103.7
CC(C)c1ccc2[nH]c3c(c2c1)CCC/C3=N\O | 100.0
N#CSCC(=O)c1cccs1 | 60.9*
CCN(Cc1ccccc1)C(=O)c1nc(-c2ccc(Cl)cc2)n2c1CCCCC2 | 107.3
NC1=NC(=O)C(CC(=O)Nc2ccc(C(F)(F)F)cc2)S1 (configuration not stated) | 100.6
CCN1/C(=C\C=C\C(=O)c2ccccc2OC)Sc2ccccc21 | 110.6
Cc1cc(C)c(NC(=O)Cn2cnc3ccccc32)c(C)c1 | 99.2
COC(=O)C(NC(=O)Nc1ccccc1)C(C)C (configuration not stated) | 100.9
O=c1[nH]c(C23CC4CC(CC(C4)C2)C3)cs1 | 99.9
O=C1CCCN1c1ccc(C(F)(F)F)cc1 | 99.9
CCOc1ccc(NC(=O)c2sc(C)c(CC(=O)Nc3ccc(Cl)cc3)c2O)cc1 | 80.4*
CCOC(=O)c1cc(-c2ccnn2C(=O)c2ccccc2)on1 | 95.9
SMILES | VACV E9 pol inh
O=C1c2ccccc2C(NCc2cccnc2)N1Cc1cccnc1 (configuration not stated) | 101.0
Cc1ccc(O)c(C(=O)CC(=O)c2cccs2)c1 | 93.1
C[n+]1ccc(/C=C/c2ccc3c(c2)OCO3)c2ccccc21 | 59.9*
CSc1sc2ccccc2[n+]1C | 102.2
CCN(CC)CCOc1ccc(/C(C)=N\O)cc1 | 100.5
CC1=C(C(=O)OC2CCCC2)C(c2ccncc2)C2=C(CC(c3ccccc3)CC2=O)N1 (configuration not stated) | 92.3
CC1CCN(CCCNC(=O)c2ccc(/C=C3\Oc4ccccc4NC3=O)cc2)CC1 | 70.5*
CCc1ccc(/C=C2\Sc3ccccc3N(CC(=O)O)C2=O)cc1 | 66.5*
c1cc(N2CCOCC2)ccc1NC1=NCCS1 | 88.9
O=C(Nc1cccc(Cl)c1)c1ncn(-c2ccccc2)n1 | 87.8
Cc1ccc2c(c1)C1C=CCC1C(c1ccc(N=Cc3ccccc3)cc1)N2 (configuration not stated) | 96.9
COc1ccc(CN2CCN(Cc3cccc4ccccc34)CC2)cc1 | 106.9
CCOc1ccc(-c2csc(/C(C#N)=C/Nc3ccccc3OC)n2)cc1 | 98.6
NC(=O)c1ccc[n+](CC(=O)N2CCCCC2)c1 | 100.2
COc1ccc2c(C#N)c3ccccn3c2c1 | 72.0*
N#CSCC(=O)n1c2ccccc2c2ccccc21 | 99.8
O=C1/C(=C\c2ccc(Br)o2)CC/C1=C/c1ccc(Br)o1 | 19.3*
CC(C)C(=O)Nc1nnc(-c2ccccc2)s1 | 60.0*
O=C(O)CN1CCC(c2ccccc2)CC1 | 102.7
CCOC(=O)c1cc(C)n(-c2ccc(C)c(C)c2)c1C | 106.9
Cc1ccccc1COc1ccc2oc(-c3ccccc3)c(C(=O)O)c2c1 | 87.1*
C(=N/c1nccs1)/Nc1nccs1 | 96.9
Cc1ccc(-c2ccc(N)cc2)cc1 | 93.2
CN(C)c1ccc(C(=O)N2CCc3ccccc32)cc1 | 88.9
CC(C)Cn1c2ccccc2c2ccccc21 | 98.5
SMILES | VACV E9 pol inh
CCN1CCN(C(=O)c2cn(-c3ccccc3)nc2-c2cccs2)CC1 | 92.0
COc1ccc(N=Cc2ccccc2F)cc1 | 52.4*
O=C(Nc1ccc2c(c1)nc1n2CCCCC1)c1ccc(Br)o1 | 101.7
CNC(=O)CN1C(=O)/C(=C/c2ccccc2C)Sc2ccccc21 | 100.9
O=c1c2nnn(Cc3ccc(F)cc3)c2ncn1Cc1ccc(F)cc1 | 69.2*
Oc1ccc(Nc2nc(N3CCOCC3)c3ccccc3n2)cc1 | 89.4
CCN1/C(=C/c2ccc3ccccc3[n+]2CC)Sc2cc(NC(C)=O)ccc21 | 39.2*
Cc1cc(Nc2ccccc2)n2cnnc2n1 | 87.5
CC(=O)Nc1sccc1C(=O)O | 91.6
CCOc1ccc(N)cc1OCC | 101.1
CN=C1c2c(C)c3cc(OC)ccc3n2CCN1C | 49.5*
Cc1cc(NCCNc2ccccc2)c2ccc3ccccc3c2n1 | 71.6*
CC1CCCCN1c1nc(-c2ccccc2O)nc2ccccc12 (configuration not stated) | 100.3
